Screens from PubChem BioAssay.
HEK293 tox: cytotoxicity in counter-screen for GLP-1R inverse agonists; Potency, µM (highest dose often 38.3 µM), actives largely listed as inhibitors; 410,000 compounds, 0.13% hits; HEK293 cAMP-luciferase reporter cells, luminescence, 24 h; AID 624418;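 also: loss of luciferase light is scored as toxicity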
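Compound-treated cells are incubated 24 hr at 37 deg C under 5% CO2 after a 12 hour attachment period, then luciferase detection reagent is added and luminescence is measured following 12 min at room temperature; lowered signal indicates toxicity.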
GLP-1R agonist: GLP-1 receptor (human) agonism; P43220; HEK293 GLP-1R CRE-luciferase, luminescence, 4-6 h; cells express a hypersensitive GLP-1R form; Potency, µM (titrated, usually from 45.6 µM), hits mostly activators; 380,000 compounds, 0.007% hits
Target sequence (P43220 whole entry, looked up): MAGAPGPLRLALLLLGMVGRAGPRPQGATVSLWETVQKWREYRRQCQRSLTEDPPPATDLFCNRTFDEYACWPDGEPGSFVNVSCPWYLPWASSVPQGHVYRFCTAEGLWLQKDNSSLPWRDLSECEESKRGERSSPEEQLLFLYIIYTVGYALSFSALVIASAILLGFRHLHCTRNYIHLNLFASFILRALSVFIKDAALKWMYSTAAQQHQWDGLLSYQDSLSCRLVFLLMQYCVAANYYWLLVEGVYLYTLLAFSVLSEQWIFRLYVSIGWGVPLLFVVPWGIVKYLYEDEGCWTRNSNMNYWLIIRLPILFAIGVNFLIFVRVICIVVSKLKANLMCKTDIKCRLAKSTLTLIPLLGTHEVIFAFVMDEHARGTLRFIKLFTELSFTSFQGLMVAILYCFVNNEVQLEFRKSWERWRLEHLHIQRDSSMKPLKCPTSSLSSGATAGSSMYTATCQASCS
GLP-1R inv ag: GLP-1 receptor (human) inverse agonism; P43220; HEK293 GLP-1R CRE-luciferase, luminescence, 24 h; GLP-1R form is constitutively active; Potency, µM (titrated, usually from 38.3 µM), most hits filed as inhibitors; 410,000 compounds, 1.6% hits; also: nearly all actives have a fitted effect of over 55% in size
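HEK293 cells stably co-expressing a cAMP-responsive luciferase reporter and constitutively active GLP-1R were seeded, incubated 12 h, then exposed to compounds for 24 h at 37 C. Luminescence was read 12 min after detection reagent; inverse agonists lower signal.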
A number is an active result; i = inactive; ? = inconclusive; nt = no result given; [ ] = dose if it differs, or a comment. Only some compounds are listed: those with a hit (about 1.7% of all), similar ones and a draw of the others. Calls follow the shape of the dose curve; as a rule, active = well fitted curve in the direction sought with a large enough effect; inconclusive = small, poorly fitted or top-dose-only effect, or another doubt; inactive = no such curve, though single readings can be large; an effect the other way counts as inactive or inconclusive.

SMILES	HEK293 tox	GLP-1R agonist	GLP-1R inv ag
COc1cc(NS(=O)(=O)c2ccc(NC(=O)c3ccc(OC)c(Br)c3)cc2)nc(OC)n1	i	nt	i
CCc1nc(N2CCN(C(=O)c3ccco3)CC2)c2c3c(sc2n1)CCCC3	i	i	?
CCOc1ccccc1N(CC)C(=O)c1cc2c(=O)n(CC)c3ccccc3c2s1	?	i	10µM
CCN(CC)c1ccc(C(=O)NC(=S)N2CCN(Cc3ccc4c(c3)OCO4)CC2)cc1	i	i	10µM
O=S(Cc1cc(Oc2ccccc2)nc(-c2ccccc2)n1)c1ccccc1 (stereo not given)	i	i	10µM
OCCN1CCN(c2nc(-c3ccccc3)c3cc(Cl)ccc3n2)CC1	i	i	3.55µM
c1cc(-c2ccoc2)n2ccnc2c1	i	i	i
O=[N+]([O-])c1cc(C(F)(F)F)ccc1NCCNC(=S)Nc1ccc(Cl)cc1	i	i	11µM
C=C(C)C(=O)Nc1ccc2c(c1)OCCOCCOCCO2	i	i	i
Cc1ccc(N(C)S(=O)(=O)c2cccc(C(=O)NCC(c3ccco3)N3CCCC3)c2)cc1 (stereo not given)	i	i	10µM
Cc1ccc(S(=O)(=O)N2CCC(C(=O)NCc3ccccc3CN3CCCC3)CC2)cc1C	i	i	4.5µM
CCc1ccc(-n2c(=O)c3cccnc3n2CC(=O)NCc2ccccc2)cc1	i	nt	?
CCCc1[nH]c2ccc(C#N)cc2c1CCC	?	i	10µM
CN(C)C1=NCCN1CC1CCCCCC1	i	i	i
COc1cccc(CNC(=O)c2cccnc2Sc2ccccc2)c1	i	?	i
CC1CCc2nc(NC(=O)c3ccc(S(=O)(=O)N4CCCc5ccccc54)cc3)sc2C1 (stereo not given)	i	i	i
O=Cc1ccccc1C=O	nt	i	nt
CN(CC(=O)NC(=O)NCc1ccccc1)CC(=O)Nc1ccc(Cl)c(C(F)(F)F)c1	i	i	7.9µM
O=S(=O)(Nc1ccc(-c2ccc(N3CCCCC3)nn2)cc1)c1ccc(OC(F)(F)F)cc1	i	nt	11.2µM
Cc1ccccc1-n1ncc(C(C)NC(=O)c2ccco2)c1C (stereo not given)	i	i	i
CC(C)(CCC(=S)N1CCOCC1)c1ccccc1	i	i	?
Cc1ccccc1C(=O)Nc1ccnn1C1CCN(Cc2ccccn2)CC1	i	i	i
COc1cccc(C(=O)OC2CCN(C)CC2)c1	i	i	?
CC(C)CSc1nc(N)nc2c1ncn2C1OC(CO)C(O)C1O (stereo not given)	i	i	i
CC1(c2ccccc2)NC(=O)N(CC(=O)N2CCN(S(=O)(=O)c3c(F)cccc3F)CC2)C1=O (stereo not given)	i	i	i
SMILES	HEK293 tox	GLP-1R agonist	GLP-1R inv ag
COc1ccc(-c2cn3ccccc3n2)cc1	i	i	?
O=[N+]([O-])c1ccc(Cl)cc1NCc1cccnc1	i	i	5.6µM
CC(C)N(CCO)Cc1nc(C(c2ccccc2)c2ccccc2)no1	i	i	i
COC(=O)c1cc(=O)n(Cc2cccs2)c(=Nc2ccc(F)cc2)s1	?	i	3.5µM
C=CCN(Cc1cc(OC)ccc1OC)C(=O)c1cc2ccc(OC)cc2[nH]1	i	i	11µM
COc1ccc2cc(-c3cc(C(=O)O)c4ccccc4n3)ccc2c1	i	i	2.2µM
Cc1cccc(OCC(=O)OCc2cc(=O)n3nc(C4CC4)sc3n2)c1	i	nt	i
CCc1ccc(OC(=O)c2sc3ncn(Cc4cccc(F)c4)c(=O)c3c2C)cc1	i	nt	i
Cc1ccc(NC(=O)C(NC2CCCc3ccccc32)c2ccccc2)cc1Cl (stereo not given)	i	i	?
COc1ccc(CCNC(=O)CN(CCc2ccccc2)S(C)(=O)=O)cc1OC	i[7.66 µM]	i	i[7.66 µM]
CCCCc1cc(=O)oc2cc(C)cc(OCC(=O)N3CCC(C(=O)O)(c4ccccc4)CC3)c12	i	i	i
CC(C)(C)c1cc(C(=O)NNC(=O)Nc2ccccc2)n(Cc2ccccc2)n1	i	i	?
O=C(NCCc1ccccc1)C1CCN(Cc2cc3ccccc3n2Cc2ccccc2)CC1	i	nt	?
Cc1cc(C)cc(-n2c(C)cc(/C=N/NC(=O)CN(c3c(C)cccc3C)S(C)(=O)=O)c2C)c1	i	i	?
Nc1ccc(/C=C/c2ccc(N)cc2S(=O)(=O)O)c(S(=O)(=O)O)c1	nt	i	nt
COC(=O)c1scc(-c2ccc(C)cc2)c1S(=O)(=O)Nc1cccc(Cl)c1C	i	nt	10µM
COc1ccc(-n2c(-c3ccco3)nc3c(cnn3-c3ccc(C)cc3)c2=O)cc1	i	i	i
Cc1ccc(C(C)C)cc1OCC(=O)NC1CCCCCCC1	i	i	11µM
CN(C)Cc1cc(C(C)(C)C)c(O)c(C(C)(C)C)c1	i	i	i
C(=N\Nc1ccc2ccccc2n1)/c1ccc2c(c1)OCCO2	i	i	i
CSc1cccc(NS(=O)(=O)c2ccc(-c3coc(C)n3)cc2)c1	i	i	8.9µM
O=C(NCCc1ccc(Cl)cc1)C1CCCN(S(=O)(=O)N2CCCCCC2)C1 (stereo not given)	i	i	5.6µM
COc1ccc(Cl)cc1S(=O)(=O)N1CCCC(C(=O)N2CCOCC2)C1 (stereo not given)	i	i	i
CCOC(=O)c1[nH]c(C)c(C(=O)OCC(=O)NCc2ccc(OC)cc2)c1C	i	i	i
O=S(=O)(O)c1cccc2c(N=Nc3ccc(O)c4ncccc34)cccc12	11.2µM	i	i
SMILES	HEK293 tox	GLP-1R agonist	GLP-1R inv ag
COCc1ccc(C(=O)Nc2cccc(S(=O)(=O)N(C)c3ccccc3)c2)cc1	?	i	?
O=C(c1ccccc1)N1CCCCC1	i	i	i
COc1ccccc1N(CC(=O)Nc1cccc(C(F)(F)F)c1)S(C)(=O)=O	i	i	i
COc1ccc(-c2cc(C(=O)NCCN3CCOCC3)no2)cc1OC	i	i	i
Cc1ccc(C(=O)NCCCc2ccccc2)c(C)c1	i	i	i
Cc1ccccc1OCc1nc2ccccc2n1C	i	i	i
COc1ccccc1OCC(=O)N/N=C1\CCc2ccccc21	i	i	i
COc1ccc2[nH]c3c(c2c1)CCN1C(=O)C(CC(=O)NCC24CC5CC(CC(C5)C2)C4)C[C@H](C(=O)N(C(C)C)C(C)C)[C@@]31C (stereo not given in full)	i	i	10µM
OCC1(O)OC[C@@H](O)[C@H](O)[C@@H]1O (stereo not given in full)	nt	i	nt
CC(C)Cn1c(CNC(=O)c2ccccc2)nc2ccccc21	i	i	14µM
CN(Cc1ccc(F)cc1)C(=O)C(c1ccccc1)c1ccccc1	i	i	?
O=C(c1cc(Cl)nc2ccccc12)N1CCN(S(=O)(=O)c2cccc(C(F)(F)F)c2)CC1	i	i	11µM
